Results published in PubChem BioAssay (EPA / NIEHS).
The source made the active and inactive calls. Rule for the calls: active = hit-call score of the fitted dose curve at least 0.9, where 1 is the maximum; inactive = score below 0.9.

Tests used:
[1] = read-out: Fatty acid synthase (Homo sapiens) (UniProt P49327); assay: LTEA_HepaRG_FASN: Life Technologies and Expression Analysis (LTEA) Assay for Fatty Acid Synthase (FASN) using HepaRG (AID 2283448); conditions: mRNA level, 48 h; actives raise or lower the signal;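 for AC50: differentiated human HepaRG liver cells in serum-free induction medium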
How it was run: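 Cells were plated, cultured 48 h, switched to serum-free induction medium, then dosed in duplicate (max 100 uM, half-log dilutions, 0.5% DMSO) for 48 h. RNA was then isolated and FASN quantified by qRT-PCR.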

[2] = read-out: Cyclin D2 (CCND2), CCND2 (gene 894); assay: LTEA_HepaRG_CCND2: Life Technologies and Expression Analysis (LTEA) Assay for Cyclin D2 (CCND2) using HepaRG (AID 2283449); conditions: mRNA level, 48 h; actives raise or lower the signal
How it was run: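 CCND2 transcript levels, quantified by qRT-PCR and normalised to three housekeeping genes, were fitted bidirectionally against 0.5% DMSO. HepaRG cultures were dosed 48 h in duplicate with an 8-point half-log series up to 100 uM.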

[3] = read-out: Cyclin Dependent Kinase Inhibitor 1A (CDKN1A), CDKN1A (gene 1026); assay: LTEA_HepaRG_CDKN1A: Life Technologies and Expression Analysis (LTEA) Assay for Cyclin Dependent Kinase Inhibitor 1A (CDKN1A) using HepaRG (AID 2283450); conditions: mRNA level, 48 h; actives raise or lower the signal
How it was run: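 HepaRG, 48 h dosing, 8-pt half-log series from 100 uM top, 0.5% DMSO vehicle, duplicates. Readout: TaqMan qRT-PCR of CDKN1A transcript, housekeeping-normalized (ACTB, GAPDH, POLR2A). Up/down curve fit relative to DMSO.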

[4] = read-out: Cyclin D1 (CCND1), CCND1 (gene 595); assay: LTEA_HepaRG_CCND1: Life Technologies and Expression Analysis (LTEA) Assay for Cyclin D1 (CCND1) using HepaRG (AID 2283451); conditions: mRNA level, 48 h; actives raise or lower the signal;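 for AC50: differentiated human HepaRG liver cells in serum-free induction medium; TaqMan qRT-PCR transcript level normalised to ACTB GAPDH and POLR2A housekeeping genes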
How it was run: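 qRT-PCR (Fluidigm 96.96 array) read-out of transcript level, housekeeping-normalized (ACTB/GAPDH/POLR2A). HepaRG cells, 48 h chemical exposure, 8-point half-log series from 100 uM, 0.5% DMSO vehicle; gain or loss relative to DMSO baseline.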

[5] = read-out: catalase (CAT), CAT (gene 847); assay: LTEA_HepaRG_CAT: Life Technologies and Expression Analysis (LTEA) Assay for catalase (CAT) using HepaRG (AID 2283452); conditions: mRNA level, 48 h; actives raise or lower the signal
How it was run: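 Expression of CAT was quantified by TaqMan qRT-PCR with ACTB/GAPDH/POLR2A normalization after 48 h chemical exposure of HepaRG. Eight-point half-log series, top 100 uM, in 0.5% DMSO; gain or loss fitted against vehicle.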

[6] = read-out: flavin-containing dimethylaniline monooxygenases 3 (FMO3), FMO3 (gene 2328); assay: LTEA_HepaRG_FMO3: Life Technologies and Expression Analysis (LTEA) Assay for flavin-containing dimethylaniline monooxygenases 3 (FMO3) using HepaRG (AID 2283453); conditions: mRNA level, 48 h; actives raise or lower the signal;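 for AC50: differentiated human HepaRG liver cells in serum-free induction medium; FMO3 transcript by TaqMan qRT-PCR normalized to ACTB GAPDH and POLR2A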
How it was run: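 FMO3 transcript quantified by TaqMan qRT-PCR against three housekeeping genes after 48 h chemical exposure of HepaRG cells. Eight-point half-log series, top 100 uM, 0.5% DMSO vehicle; phenobarbital 1mM induction control; up- or down-regulation fitted.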

[7] = read-out: CFLAR gene, CFLAR (gene 8837); assay: LTEA_HepaRG_CFLAR: Life Technologies and Expression Analysis (LTEA) Assay for CFLAR gene using HepaRG (AID 2283455); conditions: mRNA level, 48 h; actives raise or lower the signal
How it was run: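 Transcript level by qRT-PCR (normalized to ACTB, GAPDH and POLR2A) after 48 h chemical exposure of HepaRG cells, top concentration 100 uM with half-log steps, 0.5% DMSO vehicle, duplicates; fitted bidirectionally against DMSO baseline.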

[8] = read-out: Cytochrome P450 (CYP1A1), CYP1A1 (gene 1543); assay: LTEA_HepaRG_CYP1A1: Life Technologies and Expression Analysis (LTEA) Assay for Cytochrome P450 (CYP1A1) using HepaRG (AID 2283454); conditions: mRNA level, 48 h; actives raise or lower the signal
How it was run: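 qRT-PCR read-out: CYP1A1 transcript normalized to three housekeeping genes, fitted bidirectionally against 0.5% DMSO vehicle baseline. Human HepaRG cells, 48 h chemical exposure, 8-point half-log series topping at 100 uM.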

[9] = CEETOX_H295R_TESTO: CeeTox H295R High-throughput Steroidogenesis Assay for Testosterone (TESTO) (AID 2283457); conditions: actives raise or lower the signal;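 for AC50: cells exposed to chemicals for 48 h before medium collection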
How it was run: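 Readout: testosterone quantified by HPLC-MS/MS (C18, ESI positive) after MTBE liquid-liquid extraction of culture medium. Cells were H295R, 48 h chemical exposure per OECD 456 with modifications. Gain or loss of signal fitted relative to DMSO.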

[10] = read-out: Forkhead box O1 (FOXO1), FOXO1 (gene 2308); assay: LTEA_HepaRG_FOXO1: Life Technologies and Expression Analysis (LTEA) Assay for Forkhead box O1 (FOXO1) using HepaRG (AID 2283456); conditions: mRNA level, 48 h; actives raise or lower the signal
How it was run: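 FOXO1 transcript quantified by qRT-PCR after 48 h chemical exposure (top 100 uM, half-log steps, 0.5% DMSO) of HepaRG cells, housekeeping-normalized (ACTB/GAPDH/POLR2A). Changes fitted in both directions relative to vehicle.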

Measured: AC50

Sequence of Fatty acid synthase (Homo sapiens) (P49327 whole entry, looked up): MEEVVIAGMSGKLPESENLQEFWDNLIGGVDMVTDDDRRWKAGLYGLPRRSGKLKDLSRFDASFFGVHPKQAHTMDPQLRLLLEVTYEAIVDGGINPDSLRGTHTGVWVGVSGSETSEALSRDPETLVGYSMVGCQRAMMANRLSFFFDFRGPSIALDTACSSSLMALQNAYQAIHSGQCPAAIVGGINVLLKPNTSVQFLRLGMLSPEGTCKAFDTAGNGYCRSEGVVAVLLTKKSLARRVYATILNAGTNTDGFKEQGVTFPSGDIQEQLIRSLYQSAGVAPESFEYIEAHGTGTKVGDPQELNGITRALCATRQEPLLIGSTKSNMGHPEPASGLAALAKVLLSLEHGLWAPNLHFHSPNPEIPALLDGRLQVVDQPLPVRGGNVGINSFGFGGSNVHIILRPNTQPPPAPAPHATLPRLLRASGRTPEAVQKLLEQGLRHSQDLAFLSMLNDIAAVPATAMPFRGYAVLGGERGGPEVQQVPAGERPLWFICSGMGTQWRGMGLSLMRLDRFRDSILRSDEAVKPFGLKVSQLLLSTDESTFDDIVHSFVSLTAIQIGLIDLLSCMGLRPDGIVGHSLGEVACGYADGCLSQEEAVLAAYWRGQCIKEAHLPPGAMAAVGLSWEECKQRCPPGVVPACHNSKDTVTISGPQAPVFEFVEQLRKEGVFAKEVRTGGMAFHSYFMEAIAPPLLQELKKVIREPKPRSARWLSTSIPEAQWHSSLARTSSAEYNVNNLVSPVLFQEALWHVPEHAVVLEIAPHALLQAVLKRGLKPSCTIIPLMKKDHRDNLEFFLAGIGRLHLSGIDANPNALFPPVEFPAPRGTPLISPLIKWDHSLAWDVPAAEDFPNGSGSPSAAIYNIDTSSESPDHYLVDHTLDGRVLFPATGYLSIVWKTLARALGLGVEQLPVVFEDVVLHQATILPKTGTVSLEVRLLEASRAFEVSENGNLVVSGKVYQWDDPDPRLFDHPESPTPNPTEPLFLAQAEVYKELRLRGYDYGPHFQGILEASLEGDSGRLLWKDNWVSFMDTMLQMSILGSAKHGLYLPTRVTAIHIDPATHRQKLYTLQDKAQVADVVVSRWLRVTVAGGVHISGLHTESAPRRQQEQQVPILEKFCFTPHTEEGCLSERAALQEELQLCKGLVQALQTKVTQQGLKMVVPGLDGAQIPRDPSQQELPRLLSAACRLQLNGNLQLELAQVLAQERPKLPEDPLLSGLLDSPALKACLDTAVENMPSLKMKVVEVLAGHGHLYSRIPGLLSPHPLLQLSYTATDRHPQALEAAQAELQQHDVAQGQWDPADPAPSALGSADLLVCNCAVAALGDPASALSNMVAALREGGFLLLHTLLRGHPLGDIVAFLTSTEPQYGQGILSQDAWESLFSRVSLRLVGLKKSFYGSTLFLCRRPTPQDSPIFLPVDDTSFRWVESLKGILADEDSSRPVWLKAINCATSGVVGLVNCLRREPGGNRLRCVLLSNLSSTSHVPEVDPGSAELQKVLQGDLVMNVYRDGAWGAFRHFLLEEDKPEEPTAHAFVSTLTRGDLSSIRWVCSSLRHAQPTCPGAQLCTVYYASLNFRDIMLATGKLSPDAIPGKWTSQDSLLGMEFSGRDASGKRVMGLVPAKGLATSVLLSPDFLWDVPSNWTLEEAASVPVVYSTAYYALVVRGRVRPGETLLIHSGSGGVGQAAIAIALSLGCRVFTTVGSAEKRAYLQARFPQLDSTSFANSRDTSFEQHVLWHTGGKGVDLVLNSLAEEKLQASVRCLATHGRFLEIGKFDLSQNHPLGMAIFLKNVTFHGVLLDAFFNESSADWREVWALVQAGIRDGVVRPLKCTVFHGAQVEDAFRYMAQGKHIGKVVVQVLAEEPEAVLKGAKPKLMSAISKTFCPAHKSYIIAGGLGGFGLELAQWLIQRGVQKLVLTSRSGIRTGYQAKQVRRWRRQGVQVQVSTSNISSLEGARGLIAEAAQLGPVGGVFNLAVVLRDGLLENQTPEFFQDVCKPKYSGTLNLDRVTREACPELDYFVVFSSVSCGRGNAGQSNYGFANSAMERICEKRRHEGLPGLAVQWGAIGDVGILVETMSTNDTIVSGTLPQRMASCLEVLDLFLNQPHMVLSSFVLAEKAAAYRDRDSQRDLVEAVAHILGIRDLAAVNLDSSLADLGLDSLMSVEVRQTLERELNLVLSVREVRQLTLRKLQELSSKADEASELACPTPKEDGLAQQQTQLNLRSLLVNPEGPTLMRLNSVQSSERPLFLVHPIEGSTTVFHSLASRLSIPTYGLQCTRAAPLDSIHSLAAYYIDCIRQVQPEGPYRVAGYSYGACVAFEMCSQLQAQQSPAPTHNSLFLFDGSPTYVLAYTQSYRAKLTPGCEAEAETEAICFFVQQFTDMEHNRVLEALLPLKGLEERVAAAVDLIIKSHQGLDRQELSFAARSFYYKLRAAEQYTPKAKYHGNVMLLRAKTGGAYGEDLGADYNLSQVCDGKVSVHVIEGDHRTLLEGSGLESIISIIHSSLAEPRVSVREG

Cc1nc(C)nc(N2C[C@@H](C)N(c3ccnc([C@@H](C)O)n3)[C@@H](C)C2)n1
inactive: [1] | [2] | [3] | [4] | [5] | [6] | [7]

Cc1nc(-c2ccc3c(c2)CCN(CCC2CCC(NC(=O)/C=C/c4ccc(F)cc4)CC2)CC3)no1 (stereo unspecified)
active: [8] 23.2 µM | [9] 0.248 µM
inactive: [1] | [2] | [3] | [4] | [5] | [6] | [7]

CCCCCCCCCCC
inactive: [1] | [2] | [3] | [4] | [5] | [6] | [7]

CCCCC(CC)COC(=O)CC(C(=O)OCC(CC)CCCC)S(=O)(=O)O (stereo unspecified)
inactive: [2] | [3]
active: [1] 80.5 µM | [4] 85.3 µM | [5] 86.6 µM | [6] 77.4 µM | [8] 10.3 µM | [7] 81.7 µM | [10] 80.8 µM

CC(C)c1ccc(C(=O)N=C(N)N)cc1S(C)(=O)=O
active: [2] 0.634 µM | [3] 0.361 µM | [4] 0.493 µM | [7] 0.361 µM
inactive: [1] | [5] | [6]

CCCCCCCC=O
active: [5] 1.44 µM
inactive: [1] | [2] | [3] | [4] | [6] | [7] | [10]

Cc1cccc([N+](=O)[O-])c1C
inactive: [1] | [2] | [3] | [4] | [5] | [6] | [7]

CC(=O)OC/C=C(\C)CCC=C(C)C
inactive: [1] | [2] | [3] | [4] | [5] | [6] | [7]

FC(F)(F)C(F)(F)C(F)(F)C(F)(F)C(F)(F)C(F)(F)CCI
inactive: [1] | [2] | [3] | [4] | [5] | [6] | [7]

O=C(N[C@@H](Cc1ccccc1)[C@@H](O)C(=O)N1C[C@@H](O)[C@@H](O)C1)c1cc2cc(Cl)ccc2[nH]1
inactive: [1] | [2] | [4] | [5] | [6] | [7] | [10]
active: [3] 63.1 µM

NC(=O)Cn1c(=O)cc(CCN2CCN(c3nccc4sccc34)CC2)c2ccc(F)cc21
active: [1] 29.5 µM | [3] 50 µM | [8] 10.1 µM | [10] 50 µM
inactive: [2] | [4] | [5] | [6] | [7]

NCCO
inactive: [1] | [2] | [3] | [4] | [5] | [6] | [7] | [10]

CCCc1cc(=O)[nH]c(=S)[nH]1
inactive: [1] | [2] | [3] | [4] | [5] | [6] | [7]

CCc1c(C(=O)NN2CCCCC2)nn(-c2ccc(Cl)cc2Cl)c1-c1ccc(Br)cc1
inactive: [2] | [4] | [7]
active: [1] 82.7 µM | [3] 11.4 µM | [5] 41 µM | [6] 35.5 µM | [8] 5.22 µM | [10] 84.3 µM

Clc1cc(Cl)c(Cl)cc1Cl
inactive: [1] | [2] | [3] | [4] | [5] | [6] | [7]

c1cc(-c2ccncc2)ccn1
inactive: [1] | [2] | [3] | [4] | [5] | [6] | [7]

CC1(C)NC(=O)NC1=O
inactive: [1] | [2] | [3] | [4] | [5] | [6] | [7] | [10]

Nc1ccc2c(c1)C(=O)c1ccccc1C2=O
active: [1] 2.86 µM | [3] 26.8 µM | [4] 1.19 µM | [5] 1.57 µM | [6] 12 µM | [7] 3.31 µM
inactive: [2] | [10]

COc1ccc(C)cc1N
inactive: [1] | [2] | [3] | [4] | [5] | [6] | [7] | [9]

CCOc1ccc2c(c1)C(C)=CC(C)(C)N2
active: [3] 50 µM
inactive: [1] | [2] | [4] | [5] | [6] | [7] | [10] | [9]

O=c1[nH]cc(F)c(=O)[nH]1
active: [3] 35.5 µM | [5] 30.7 µM | [6] 36.3 µM
inactive: [1] | [4] | [8] | [7]

CNC(=O)[C@H]1O[C@@H](n2cnc3c(NCc4cc(Cl)ccc4OCc4cc(C)no4)ncnc32)[C@H](O)[C@@H]1N
inactive: [1] | [2] | [3] | [4] | [5] | [6] | [7] | [10]
